The target in assay [1] is Lysosomal acid glucosylceramidase (Homo sapiens) (UniProt P04062). Nature of the assay: Glucocerebrosidase-p2 (AID 348; in the data active = potency below about 10 µM; note: potency is the fitted concentration of half-maximal effect). Particulars: purified GBA, blue fluorogenic substrate, 40 min. In a few lines: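 Normal human glucocerebrosidase (0.2 nM) with blue fluorogenic substrate (80 uM final) in citrate/phosphate pH 5.9 with 10mM sodium taurocholate, 0.01% tween-20; 40 min RT, NaOH/glycine stop; fluorescence Ex 365/Em 440; AC50 from a titration from 0.6 nM upwards.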

Assay [2] can be described thus: AP1 Signaling Pathway (AID 357).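 Note: ME-180 reporter cells stimulated with EGF at its EC50 level; % is set by controls: 0 for no effect and ±100 for the full control effect.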 Particulars: ME-180 AP-1-bla reporter, EGF-induced, beta-lactamase ratio, 5 h; at 7.69 µM (top of the series) unless noted. In a few lines: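 A ratiometric CCF4 readout (405 nm excitation; 460 and 530 nm emission) quantified AP-1-driven beta-lactamase in ME-180 cells after 5 h with compound and EC50 EGF; AC50 values were derived for activators and inhibitors.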

Assay [3] deals with Cytochrome P450 1A2 (Homo sapiens) (UniProt P05177). As to the kind of experiment: p450-cyp1a2 (AID 410; calls by dose curve; note: potency is the fitted concentration of half-maximal effect). Particulars: recombinant CYP1A2, luciferin-ME demethylation, luminescence; series mostly up to 11.4 µM. In a few lines: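 20nM CYP1A2, 100uM Luciferin-ME (=Km), 100mM KPO4; cpd 10 min RT; +NADPH regen, 60 min RT; stop/detect 20 min; luminescence. Normalized to furafylline 57 uM = full inhibition.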

Assay [4] can be described thus: Stat Signaling Pathway (AID 446).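 Note: ME-180 cervical cancer cells given 40 pM IL-6 alongside compound; SIE-controlled beta-lactamase reporter measured as 460/530 nm FRET emission ratio; % is set by controls: 0 for no effect and ±100 for the full control effect.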 Particulars: ME-180 SIE beta-lactamase reporter, IL-6 stimulated, 5 h; at 7.69 µM (top of the series) unless noted. The method in brief: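 Normalization used AC90 stimulation (300 pM IL-6) and AC90 inhibition (125 nM pan-JAK inhibitor at 40 pM IL-6). The underlying signal is SIE-driven beta-lactamase in ME-180 cells after 5 h IL-6 exposure with compound.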

Assay [5] has as its target Glucocorticoid receptor (Homo sapiens) (UniProt P04150). Nature of the assay: GR-GFP Redistribution (AID 450;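 active = compounds whose dose series gives a full or clear partial fitted curve of increased nuclear translocation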; note: potency is the fitted concentration of half-maximal effect). To be noted: U2OS GR-GFP nuclear translocation, laser cytometry, 2 h.
Assay [6] has the same target. As to the kind of experiment: GR-EFC Redistribution (AID 451; calls by dose curve; note: potency is the fitted concentration of half-maximal effect). To be noted: CHO-K1 GR-EFC translocation, beta-gal luminescence, 2 h. The method in brief: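 CHO-K1 cells stably expressing nuclear-localized β-gal enzyme acceptor and GR fused C-terminally to the enzyme donor fragment; ligand-driven nuclear translocation restores β-gal by complementation. Compounds titrated up to 46 uM final, 2 h at 37 °C; luminescence read.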

The target in assay [7] is 3',5'-cyclic-AMP phosphodiesterase 4B (Homo sapiens) (UniProt Q07343). Nature of the assay: qHTS Assay for Inhibitors of PDE-IV (AID 607; active = well fitted activation curve with a large enough effect in the main read-out, with a control signal flat, not every such curve was filed as active; note: % of control where 0% means no effect). To be noted: HEK293 ACTOne CNG channel cells, membrane potential fluorescence; series mostly up to 22.9 µM. The method in brief: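 HEK293 ACTOne cells with CNG channel (1000/well), endogenous PDE4; membrane potential dye, compounds up to 22.9 uM final. Fluorescence Ex 535/Em 590; RO 20-1724 (100 uM final) as reference.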

Assay [8] is described as follows: qHTS Assay for Identification of Small Molecule Agonists for Hypoxia Response Element Signaling Pathway (AID 914; active = well fitted activation curve with a large enough effect in the signal ratio, with a control signal flat, not every such curve was filed as active; the % refers to the signal ratio; note: % of control where 0% means no effect). Particulars: ME-180 (cervical carcinoma) HRE-bla reporter, beta-lactamase ratio, CoCl2, 17 h; activation: hits give high values. In a few lines:
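HRE-bla ME-180 cells, overnight plating in Opti-MEM with 0.5% dialyzed FBS; cpd titration + EC50 CoCl2, 17 h, 37 degrees Celsius; CCF4 2.5 h RT; 460/530 nm ratio; AC50.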
On the technique in general: qHTS replaces the single test concentration by a dilution series.

Assay [9] has as its target Cytochrome P450 3A4 (Homo sapiens) (UniProt P08684). Nature of the assay: qHTS Assay for Activators of Cytochrome P450 3A4 (AID 885; active = well fitted curve in the direction sought with a large enough effect; an effect the other way counts as inactive or inconclusive; note: nearly all actives have a fitted effect of over 65% in size). To be noted: recombinant CYP3A4, Luciferin-PPXE luminescence, 60 min; series mostly up to 11.4 µM. The method in brief: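 Human CYP3A4 dealkylates Luciferin-PPXE to luciferin, which luciferase detection converts to light. Substrate was at its KM (25uM), buffer 200mM KPO4, reaction 60 min at RT.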

Assay [10] in a line: NFAT Signaling Pathway (AID 444).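 Note: carbachol stimulus at about its EC50 of 1 µM final; % is set by controls: 0 for no effect and ±100 for the full control effect.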 Particulars: Jurkat NFAT-bla M1, carbachol, beta-lactamase ratio, 5 h; at 7.69 µM (top of the series) unless noted. The method in brief:
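Jurkat cells carrying an NFAT-driven β-lactamase reporter and co-transfected muscarinic M1 receptor were treated with compound plus carbachol (1 uM final, an EC50 level) for 5 h at 37 °C. CCF4 loading followed for 1 h at RT; 460/530 nm ratio gave %activity.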

The target in assay [11] is Mitogen-activated protein kinase 10 (Mus musculus) (UniProt Q61831). Nature of the assay: JNK3 AlphaScreen Assay (AID 530).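 Note: kinase came from lysate of stimulated human HepG2 cells; signal reports phosphorylation of biotinylated GST-cJun 1-79 at Ser73 with 10 µM ATP; % is set by controls: 0 for no effect and ±100 for the full control effect.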 To be noted: JNK3 lysate, c-Jun phosphorylation; series mostly up to 11.4 µM. The method in brief:
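Biotinylated GST-cJun(1-79) served as substrate for JNK3 in HepG2 lysates stimulated with IL-1beta and TNF-alpha. ATP was 10 uM final, pH 7.6. Ser73 phosphorylation was quantified by AlphaScreen (680 nm excitation).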
Background: Bead proximity is the source of the signal in Alpha formats.

Assay [12] addresses Cytochrome P450 3A4 (Homo sapiens) (UniProt P08684). As to the kind of experiment: qHTS Assay for Inhibitors and Substrates of Cytochrome P450 3A4 (AID 884; active = well fitted curve in the direction sought with a large enough effect; an effect the other way counts as inactive or inconclusive; note: % is set by controls: 0 for no effect and ±100 for the full control effect; nearly all actives have a fitted effect of over 50% in size). To be noted: recombinant CYP3A4, Luciferin-PPXE luminescence; series mostly up to 57.1 µM. In a few lines:
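Luminescent readout of luciferin produced by CYP3A4 (20 nM) dealkylation of Luciferin-PPXE, 25 uM (its KM). NADPH-driven reaction ran 60 min at RT after 10 min compound preincubation; data scaled to 57 uM ketoconazole as 100% inhibition.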

For assay [13], the target named is Cytochrome P450 2D6 (Homo sapiens) (UniProt P10635). Nature of the assay: qHTS Assay for Inhibitors and Substrates of Cytochrome P450 2D6 (AID 891; active = well fitted curve in the direction sought with a large enough effect; an effect the other way counts as inactive or inconclusive;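 note: luciferin methyl ether substrate demethylated by CYP2D6 with NADPH regeneration; % is set by controls: 0 for no effect and ±100 for the full control effect; nearly all actives have a fitted effect of over 60% in size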). Particulars: recombinant CYP2D6, luciferin-ME EGE luminescence; series mostly up to 11.4 µM. In a few lines: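 Luminescent read-out of luciferin formed by 5 nM human CYP2D6 demethylating 30 uM Luciferin-ME EGE (Km level) over 60 min at room temperature after NADPH regeneration addition. Data normalized to full inhibition by 1.43 uM quinidine.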

In assay [14] the target is Cytochrome P450 2C19 (Homo sapiens) (UniProt P33261). Nature of the assay: qHTS Assay for Inhibitors and Substrates of Cytochrome P450 2C19 (AID 899; active = well fitted curve in the direction sought with a large enough effect; an effect the other way counts as inactive or inconclusive; note: % is set by controls: 0 for no effect and ±100 for the full control effect; nearly all actives have a fitted effect of over 60% in size). To be noted: recombinant CYP2C19, luciferin-H EGE luminescence; series mostly up to 11.4 µM. The method in brief: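 NADPH-dependent conversion of Luciferin-H EGE (10uM, at KM) by 5nM enzyme in 50mM KPO4, 60 min at 37C following 10 min compound preincubation. Stopped with luciferin detection buffer; luminescence read after 20 min.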

A number with no mark means an inactive call. Inconclusive results are not listed. The source made the active and inactive calls. Unless noted, calls come from the whole dose curve; as a rule, active = well fitted curve in either direction with a large enough effect (not every such curve was filed as active); inconclusive = small, poorly fitted or top-dose-only effect, or another doubt; inactive = flat fitted curve, though single readings scatter. A value given as a limit tells only on which side of the number the result lay.

3',5'-cyclic-AMP phosphodiesterase 4B (Homo sapiens), sequence (Q07343 whole entry, looked up): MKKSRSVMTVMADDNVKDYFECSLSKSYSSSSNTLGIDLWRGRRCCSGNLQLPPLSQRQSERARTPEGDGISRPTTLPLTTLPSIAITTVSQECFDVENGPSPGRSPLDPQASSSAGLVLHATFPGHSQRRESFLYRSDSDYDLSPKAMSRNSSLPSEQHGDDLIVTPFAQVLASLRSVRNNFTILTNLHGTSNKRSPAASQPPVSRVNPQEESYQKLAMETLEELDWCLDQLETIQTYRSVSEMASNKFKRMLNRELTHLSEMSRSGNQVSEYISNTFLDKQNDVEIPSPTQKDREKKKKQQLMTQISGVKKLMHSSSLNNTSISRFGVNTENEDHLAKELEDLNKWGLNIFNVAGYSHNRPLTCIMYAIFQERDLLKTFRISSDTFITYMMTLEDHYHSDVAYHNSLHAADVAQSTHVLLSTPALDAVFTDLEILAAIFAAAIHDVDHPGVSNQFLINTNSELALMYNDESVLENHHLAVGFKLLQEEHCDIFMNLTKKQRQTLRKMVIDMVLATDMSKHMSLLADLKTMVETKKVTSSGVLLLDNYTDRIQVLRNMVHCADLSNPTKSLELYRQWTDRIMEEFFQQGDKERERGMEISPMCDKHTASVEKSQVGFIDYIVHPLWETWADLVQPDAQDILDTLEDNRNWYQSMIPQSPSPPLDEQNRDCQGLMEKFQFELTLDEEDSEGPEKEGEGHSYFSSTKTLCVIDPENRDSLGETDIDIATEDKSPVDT
Cytochrome P450 1A2 (Homo sapiens), sequence (P05177 whole entry, looked up): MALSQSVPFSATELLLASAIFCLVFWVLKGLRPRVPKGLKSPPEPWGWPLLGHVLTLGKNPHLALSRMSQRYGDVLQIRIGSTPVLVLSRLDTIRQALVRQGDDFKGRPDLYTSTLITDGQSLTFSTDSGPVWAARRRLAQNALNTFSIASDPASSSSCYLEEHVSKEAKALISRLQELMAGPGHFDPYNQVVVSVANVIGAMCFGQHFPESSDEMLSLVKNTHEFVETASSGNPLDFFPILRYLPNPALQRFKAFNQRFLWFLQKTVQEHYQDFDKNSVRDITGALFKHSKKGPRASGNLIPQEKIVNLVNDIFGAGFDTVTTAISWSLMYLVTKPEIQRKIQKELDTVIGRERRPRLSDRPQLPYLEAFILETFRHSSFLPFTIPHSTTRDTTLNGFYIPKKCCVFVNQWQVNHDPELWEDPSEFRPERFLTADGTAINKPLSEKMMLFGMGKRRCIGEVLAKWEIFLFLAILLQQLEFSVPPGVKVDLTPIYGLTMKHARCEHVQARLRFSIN
Glucocorticoid receptor (Homo sapiens), sequence (P04150 whole entry, looked up, the tested form may be a part): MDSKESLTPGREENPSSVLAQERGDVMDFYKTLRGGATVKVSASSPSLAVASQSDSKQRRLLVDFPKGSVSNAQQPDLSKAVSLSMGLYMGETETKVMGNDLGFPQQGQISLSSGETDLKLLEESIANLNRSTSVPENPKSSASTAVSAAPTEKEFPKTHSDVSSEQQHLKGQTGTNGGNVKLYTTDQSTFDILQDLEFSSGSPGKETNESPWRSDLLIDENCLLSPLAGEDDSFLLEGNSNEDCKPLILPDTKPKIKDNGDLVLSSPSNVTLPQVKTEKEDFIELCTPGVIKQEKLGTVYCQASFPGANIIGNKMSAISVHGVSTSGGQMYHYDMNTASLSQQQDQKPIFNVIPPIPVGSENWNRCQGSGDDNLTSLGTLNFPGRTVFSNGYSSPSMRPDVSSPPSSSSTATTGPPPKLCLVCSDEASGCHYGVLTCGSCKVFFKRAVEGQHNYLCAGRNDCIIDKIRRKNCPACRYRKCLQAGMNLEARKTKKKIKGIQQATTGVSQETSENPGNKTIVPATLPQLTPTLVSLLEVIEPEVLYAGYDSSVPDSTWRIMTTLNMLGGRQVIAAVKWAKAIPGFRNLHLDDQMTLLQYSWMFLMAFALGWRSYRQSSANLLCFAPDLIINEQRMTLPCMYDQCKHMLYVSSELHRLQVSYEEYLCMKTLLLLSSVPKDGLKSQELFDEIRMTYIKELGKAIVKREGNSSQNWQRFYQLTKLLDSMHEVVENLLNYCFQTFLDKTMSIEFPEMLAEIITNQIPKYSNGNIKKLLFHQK
Lysosomal acid glucosylceramidase (Homo sapiens), sequence (P04062 whole entry, looked up): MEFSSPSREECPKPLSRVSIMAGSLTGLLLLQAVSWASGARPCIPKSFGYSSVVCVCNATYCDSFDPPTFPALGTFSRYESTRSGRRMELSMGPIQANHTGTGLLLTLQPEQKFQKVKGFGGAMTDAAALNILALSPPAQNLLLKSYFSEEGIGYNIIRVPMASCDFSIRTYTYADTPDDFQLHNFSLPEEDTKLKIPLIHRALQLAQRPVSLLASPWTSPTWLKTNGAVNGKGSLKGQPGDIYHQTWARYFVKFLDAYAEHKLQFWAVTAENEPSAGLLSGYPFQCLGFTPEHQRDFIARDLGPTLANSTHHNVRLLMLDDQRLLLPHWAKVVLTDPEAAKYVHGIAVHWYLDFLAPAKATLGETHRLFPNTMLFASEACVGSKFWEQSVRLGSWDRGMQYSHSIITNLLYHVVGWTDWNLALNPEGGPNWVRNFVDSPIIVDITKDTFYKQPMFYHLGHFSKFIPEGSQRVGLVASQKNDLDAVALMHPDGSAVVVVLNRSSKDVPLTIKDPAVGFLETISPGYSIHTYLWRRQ
Cytochrome P450 3A4 (Homo sapiens), sequence (P08684 whole entry, looked up): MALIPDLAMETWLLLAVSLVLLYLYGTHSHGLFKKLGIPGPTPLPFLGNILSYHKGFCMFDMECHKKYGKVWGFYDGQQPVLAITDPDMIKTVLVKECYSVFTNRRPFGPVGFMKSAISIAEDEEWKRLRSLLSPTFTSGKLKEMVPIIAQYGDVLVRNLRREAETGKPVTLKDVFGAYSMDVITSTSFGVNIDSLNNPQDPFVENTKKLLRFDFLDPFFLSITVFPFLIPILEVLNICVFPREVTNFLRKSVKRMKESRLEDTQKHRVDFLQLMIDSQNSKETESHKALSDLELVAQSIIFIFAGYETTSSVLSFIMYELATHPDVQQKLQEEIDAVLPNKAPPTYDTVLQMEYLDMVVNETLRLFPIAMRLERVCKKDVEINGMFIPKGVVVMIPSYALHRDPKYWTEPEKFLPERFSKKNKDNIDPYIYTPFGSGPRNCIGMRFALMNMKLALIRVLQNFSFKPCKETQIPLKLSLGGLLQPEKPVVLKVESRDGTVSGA
Cytochrome P450 2D6 (Homo sapiens), sequence (P10635 whole entry, looked up): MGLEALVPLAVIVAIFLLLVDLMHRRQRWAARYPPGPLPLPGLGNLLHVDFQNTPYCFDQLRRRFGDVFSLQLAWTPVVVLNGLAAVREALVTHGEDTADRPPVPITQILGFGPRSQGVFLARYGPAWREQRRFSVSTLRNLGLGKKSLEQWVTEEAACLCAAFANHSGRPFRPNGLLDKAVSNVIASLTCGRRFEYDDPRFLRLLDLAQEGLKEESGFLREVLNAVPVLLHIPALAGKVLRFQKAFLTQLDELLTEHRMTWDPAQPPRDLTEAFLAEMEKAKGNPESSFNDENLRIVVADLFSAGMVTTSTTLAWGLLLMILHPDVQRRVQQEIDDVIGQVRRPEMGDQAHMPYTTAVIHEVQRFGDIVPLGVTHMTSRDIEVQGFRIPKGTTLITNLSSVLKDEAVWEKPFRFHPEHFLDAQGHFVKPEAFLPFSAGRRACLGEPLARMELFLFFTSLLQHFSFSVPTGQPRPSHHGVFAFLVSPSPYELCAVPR
Cytochrome P450 2C19 (Homo sapiens), sequence (P33261 whole entry, looked up): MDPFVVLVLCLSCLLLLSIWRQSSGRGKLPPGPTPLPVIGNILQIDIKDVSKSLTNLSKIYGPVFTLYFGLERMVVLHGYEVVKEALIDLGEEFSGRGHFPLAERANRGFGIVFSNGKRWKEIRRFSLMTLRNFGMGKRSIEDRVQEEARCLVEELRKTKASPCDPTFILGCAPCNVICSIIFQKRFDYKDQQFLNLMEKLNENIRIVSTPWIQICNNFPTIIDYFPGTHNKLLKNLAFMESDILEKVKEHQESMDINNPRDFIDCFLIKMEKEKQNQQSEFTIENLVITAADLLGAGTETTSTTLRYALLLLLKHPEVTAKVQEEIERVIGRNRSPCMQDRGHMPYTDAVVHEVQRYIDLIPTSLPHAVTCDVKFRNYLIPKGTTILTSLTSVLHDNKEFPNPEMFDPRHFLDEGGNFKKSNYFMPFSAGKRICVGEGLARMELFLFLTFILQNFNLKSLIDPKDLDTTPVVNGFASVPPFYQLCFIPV

With `O[C@H](C[C@@H]1CCCCN1)c1ccc2c(c1)oc1ccccc12`, the figures for the Potency in assay [1], in [5] and in [6] were above 11.4 µM, above 46 µM and above 9.22 µM, respectively. The activity change, negative = inhibition is 6.24% in assay [2] and -10.4% [at 2.29 µM] in assay [3]. For the same molecule, in [4], the activity, negative = inhibition was 4%. The Potency result in assay [7] is “inactive”. Moreover, the activation in assay [8] was -0.884%.

`CCOC(=O)c1c2c(n3ccccc13)C(=O)c1ccccc1C2=O`: the Potency is above 11.4 µM in [1], 0.1 µM (active) in [3], above 46 µM in assay [5] and above 9.22 µM in assay [6]. Moreover, the activity change, negative = inhibition in [2] is 19.9%. The Potency entry in assay [7] and in assay [9] was “inactive” each time.

For the molecule `O=c1ccc(-c2ccccc2)n[nH]1`, the values for the Potency in [1], in [5] and in assay [6] were above 11.4 µM, above 46 µM and above 9.22 µM, respectively. Besides, the values for the activity change, negative = inhibition in assay [2] and in assay [10] were 1.12% and -2.18%, respectively. Moreover, the activity, negative = inhibition in assay [4] was -3.27%. In addition, the Potency entry in assay [11] and in assay [7] was “inactive” throughout.

As to `C[C@H]1[C@H](C)CC[C@]2(C(=O)O)CC[C@]3(C)C(=CC[C@@H]4[C@]5(C)C[C@H](O)[C@@H](O)[C@@](C)(CO)[C@@H]5[C@H](O)C[C@@]43C)[C@H]12`, the Potency is above 11.4 µM in assay [1], above 46 µM in assay [5] and above 9.22 µM in assay [6]. In addition, the activity change, negative = inhibition in assay [2] was -6.13%; in [10], 27.7%. In addition, the activity, negative = inhibition in [4] is 8.93%. Besides, the Potency result in [11] and in [7] was “inactive” each time.

In the case of `Cc1cc2c(=O)[nH]c(N)nc2nc1C`, the Potency in [1] was above 11.4 µM; in assay [5], above 46 µM; in [6], above 9.22 µM. Further, the activity change, negative = inhibition is 1.82% in [2] and 7.25% in [10]. In addition, the activity, negative = inhibition in [4] was 9.62%. Moreover, the Potency entry in assay [11] and in assay [7] was “inactive” throughout.

As for `COc1ccc(Oc2ncc3nc(C)c(=O)n(Cc4ccc(F)cc4)c3n2)cc1`, the Potency was above 11.4 µM in assay [1], above 9.22 µM in [5] and above 46 µM in assay [6]. In addition, the results for the activity change, negative = inhibition in assay [2] and in assay [10] were -26.5% and -3.9%, respectively. In addition, in [4], the activity, negative = inhibition is -12.2%. Besides, in assay [11], the Potency result was “inactive”.

Take `Cc1nc(N)nc2ccccc12`: the Potency in assay [1] is above 11.4 µM; in [5], above 46 µM; in assay [6] it was above 9.22 µM. Further, the figures for the activity change, negative = inhibition in assay [2] and in assay [10] were -0.162% and 0.491%, respectively. In addition, in [4], the activity, negative = inhibition was 2.21%. In addition, the Potency entry in assay [11] and in assay [7] was “inactive” throughout.

As to `CSc1ncnc2c1ncn2CC(=O)[C@H]1CC[C@H]2[C@H]3CCC4=CC(=O)CC[C@@]4(C)[C@@H]3CC[C@@]12C`, the Potency in [1] was above 11.4 µM; in assay [3], 3.98 µM (active); in assay [5] it was above 46 µM; in assay [6] it was above 9.22 µM. Further, the values for the activity change, negative = inhibition in assay [2] and in assay [12] were -21.5% and -20.1% [at 11.4 µM], respectively. In addition, the Potency entry in assay [11], in assay [7], in [13] and in assay [14] was “inactive” in each case.

For the molecule `O=C(O)CCCCn1cnc2c(=S)nc[nH]c21`, the Potency in assay [1] is above 11.4 µM; in assay [5], above 46 µM; in [6], above 9.22 µM. Besides, the activity change, negative = inhibition was 8.11% in [2] and 5.86% in [10]. Besides, the activity, negative = inhibition in assay [4] is 6.11%. The Potency result in [11] and in [7] was “inactive” each time.
